CYP2C9 activ: human CYP2C9 activators, primary screen, biochemical, luminescence; recombinant CYP2C9, luciferin-H conversion; hits give high values; factor 1 = untreated enzyme, 0 = blocked; activation factor at 5 µM; 96,000 tested, 1.4% active;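 active = activation factor of 2 or more for CYP2C9 at a 5 µM dose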
Target sequence (P11712 whole entry, looked up): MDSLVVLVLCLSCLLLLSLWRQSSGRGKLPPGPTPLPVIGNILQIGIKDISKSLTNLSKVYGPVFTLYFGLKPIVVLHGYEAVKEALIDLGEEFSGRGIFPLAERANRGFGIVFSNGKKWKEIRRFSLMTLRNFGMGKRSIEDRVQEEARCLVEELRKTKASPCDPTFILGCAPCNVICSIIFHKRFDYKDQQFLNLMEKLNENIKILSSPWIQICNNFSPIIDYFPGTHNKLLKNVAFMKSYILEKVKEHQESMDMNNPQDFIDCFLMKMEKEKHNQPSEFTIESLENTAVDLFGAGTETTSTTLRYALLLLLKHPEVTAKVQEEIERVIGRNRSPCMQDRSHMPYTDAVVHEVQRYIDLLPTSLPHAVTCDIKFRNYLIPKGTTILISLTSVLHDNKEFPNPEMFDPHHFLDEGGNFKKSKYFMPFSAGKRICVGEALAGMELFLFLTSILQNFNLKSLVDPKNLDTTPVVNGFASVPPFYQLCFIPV
CYP2C9 inhib: blockers of cytochrome P450 2C9 activity – biochemical, luminescence, ADME assay, primary screen; P11712; inhibition, % at 5 µM; CYP2C9 Supersomes, luciferin-H conversion; 96,000 tested, 20% active; AID 777, 2007;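 active = blocking of liver enzyme CYP2C9 beyond about 50% at 5 µM, limit read from the data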
CD11b adhes enh: enhancers of CD11b/CD18 adhesion to fibrinogen, primary screen, K562 cells, luminescence | AID 1499, 2009 | activation, % at 10 µM | ATPlite luminescence | 93,000 tested, 0.07% active | Integrin beta-2 (Homo sapiens) + Integrin alpha-M (Homo sapiens), P05107+P11215;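 active = 10 µM primary screen giving 50% or more activity, confirmed by 40% or more on retest at that dose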
CYP2C19 inh: blockers of cytochrome P450 2C19 activity – biochemical, luminescence, ADME assay, primary screen. P33261. inhibition, % at 5 µM. 96,000 tested, 21% active. CYP2C19 Supersomes, luciferin-H EGE luminescence, 30 min;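 active = CYP2C19 inhibition above a set limit at 5 µM in the primary screen, cut at about 50% in these data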
CD11b adhes inh: inhibitors of CD11b/CD18 adhesion to fibrinogen, primary screen, K562 cells, luminescence; ATPlite luminescence; Mn2+ added to activate the integrin; 93,000 tested, 0.54% active; AID 1497, 2009; inhibition, % at 10 µM;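 active = primary inhibition of 50% or more at 10 µM, then 40% or more on retest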
CYP2C19 activ: human CYP2C19 activators, primary screen, biochemical, luminescence; recombinant CYP2C19, luciferin-H EGE luminescence; hits give high values; 0 = fully inhibited enzyme, 1 = untreated enzyme; Cytochrome P450 2C19 (Homo sapiens), P33261; activation factor at 5 µM; 96,000 tested, under 10 active;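 active = activation factor of at least 2 at 5 µM in the primary screen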
Large screens that a line does not name were inactive. An excerpt weighted towards active compounds, which were near 28% of everything screened.

CCn1c(C(C)NC(=O)c2cccs2)nc2ccccc21 (stereo unspecified)	CYP2C9 inhib 52
COc1ccc(CNC(=S)Nc2cccc(C)c2)cc1	CYP2C19 inh 81.4
COC(=O)c1ccccc1NC(=O)C1CCCN(S(=O)(=O)c2ccc(OC)cc2)C1 (stereo unspecified)	CYP2C9 inhib 72.7, CYP2C19 inh 53.6
O=C(CCc1c[nH]c2ccccc12)NCc1ccc2c(c1)OCO2	CYP2C19 inh 92
Cc1noc(C)c1S(=O)(=O)N1CCN(c2ccccc2)CC1	CYP2C9 inhib 69.4, CYP2C19 inh 80.4
CCOC(=O)/N=C(/NC(=O)Nc1ccc(C(=O)OCC)cc1)OC	none
CCC(C)Nc1nc(OC)nc(N(C)C#N)n1 (stereo unspecified)	none
O=C(CCCC(=O)N(c1ccc2c(c1)OCCO2)C(C(=O)NC1CCCCC1)c1ccc(Cl)cc1)Nc1ccccn1 (stereo unspecified)	CYP2C9 inhib 52.1, CYP2C19 inh 54.9
CCC(C)(C)n1nnnc1C(c1cccc(C#N)c1)N1CCN(c2cc(C)ccc2C)CC1 (stereo unspecified)	CYP2C9 inhib 70.2, CYP2C19 inh 51.9
CC1CC(C)CN(C(=O)C2CCCN(S(=O)(=O)c3cccc4nonc34)C2)C1 (stereo unspecified)	CYP2C9 inhib 75.5
Cc1cc(C)n2nc(C(=O)Nc3cccnc3)nc2n1	none
CCn1c(-c2ccccc2Cl)nn(CC(=O)Nc2cc(Cl)ccc2Cl)c1=S	CYP2C19 inh 89 (no result: CD11b adhes enh, CD11b adhes inh)
CN(CCCNC(=O)Cn1cc2c(n1)CCCC2)C1CCCCC1	none
CCOc1ccc(OCC)c(NC(=O)CCn2cccc2)c1	none
O=C(CSCC(=O)N1CCN(c2ccccc2)CC1)Nc1nc(-c2ccc(Cl)s2)cs1	CYP2C9 inhib 61
CCc1c(C(=O)N2CCN(c3ccccc3F)CC2)[nH]c(C)c1C(C)=O	none
Cc1cc2oc(=O)cc(CN3CCC(C)CC3)c2cc1Cl	CYP2C19 inh 85
O=C(c1ccc(COc2c(F)c(F)cc(F)c2F)o1)N1CCN(c2ccc(Cl)cc2)CC1	none
CCOCCCn1c(=NC(=O)c2ccc(OC)c(OC)c2)c(C#N)cc2c(=O)n3cccc(C)c3nc21	none
CC1CCN(C(C(=O)Nc2ccc3c(c2)OCO3)c2ccccc2)CC1 (stereo unspecified)	CYP2C9 inhib 84, CYP2C19 inh 73
O=C(Nc1ccccc1)/C(=C/c1cccnc1)NC(=O)c1ccco1	none (no result: CYP2C9 activ, CYP2C9 inhib, CYP2C19 inh, CYP2C19 activ)
CSCCOC(=O)C1=C(C)NC(=O)CC1c1ccccc1Cl (stereo unspecified)	none
Nc1c(C(=O)NCc2ccc(F)cc2)c2nc3ccccc3nc2n1CCCN1CCOCC1	none
O=C1NC2=C(C(=O)CCC2)C(c2ccc3ncccc3c2)N1 (stereo unspecified)	none
O=C(Nc1ccccc1-c1ccccc1)C12CC3CC(CC(C3)C1)C2	none (no result: CD11b adhes enh, CD11b adhes inh)
COCCn1c(SCC#N)nnc1-c1ccc2c(c1)OCO2	none
COc1ccc(NC(C)C(=O)Nc2ccc(C#N)cc2)cc1Cl (stereo unspecified)	CYP2C9 inhib 98, CYP2C19 inh 100
NC(=O)c1cccc2c1C(=O)N(C1CCCCC1)C2	none

Assay outcomes from PubChem.
